High-throughput results deposited in PubChem by The Scripps Research Institute Molecular Screening Center.
Rows were chosen to be rich in hits. Some 2.9% of all compounds tested hit in one or more screens of this group.
PAFAH2 FP inh: PAFAH2 enzyme inhibitors, primary screen, biochemical, fluorescence polarization, human; recombinant PAFAH2, FP-rhodamine activity probe; inhibition, % at 3.39 µM; 0.99% of 340,000 active; AID 492956, 2010;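 active = inhibition above the mean over all tested compounds plus 3 SD, cut at about 30% in these data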;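 note: inhibitors block probe labeling of enzyme so polarization drops; 0% = enzyme with DMSO and 100% = wells lacking PAFAH2 protein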
ZTA counter: counter-screen for EBNA-1 inhibitors: inhibitors of Epstein-Barr virus ZTA. ZTA-DNA binding, fluorescence polarization. inhibition, % at 11 µM. 0.15% of 320,000 active; in the data active = inhibition above about 33%
PAFAH1B2 inh: PAFAH1B2 enzyme inhibitors, primary screen, biochemical, fluorescence polarization, human; recombinant PAFAH1B2, FP-rhodamine activity probe; inhibition, % at 3.39 µM; 1.2% of 340,000 active; AID 492953, 2010;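 active = inhibition above the mean of all tested compounds plus 3 SD, cut at about 24% in these data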;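 note: 0% = enzyme with DMSO and 100% = wells lacking PAFAH1B2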
Target sequence (P68402 whole entry, looked up): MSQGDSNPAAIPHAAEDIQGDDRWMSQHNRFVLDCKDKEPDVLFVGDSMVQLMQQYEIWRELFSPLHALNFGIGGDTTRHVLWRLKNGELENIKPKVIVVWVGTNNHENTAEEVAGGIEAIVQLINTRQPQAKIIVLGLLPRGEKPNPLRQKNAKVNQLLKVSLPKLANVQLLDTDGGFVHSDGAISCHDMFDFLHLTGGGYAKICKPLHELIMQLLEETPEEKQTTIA
PAFAH1B3 FP inh: PAFAH1B3 enzyme inhibitors, primary screen, biochemical, fluorescence polarization, human. Platelet-activating factor acetylhydrolase IB subunit alpha1 (Homo sapiens), Q15102. recombinant PAFAH1B3, FP-rhodamine probe. inhibition, % at 3.39 µM. 0.28% of 340,000 active;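 active = inhibition above the screen-wide average of all tested compounds plus 3 SD, cut at about 25% in these data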;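 note: 0% = enzyme with DMSO only and 100% = wells lacking PAFAH1B3 protein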
Target sequence (Q15102 whole entry, looked up): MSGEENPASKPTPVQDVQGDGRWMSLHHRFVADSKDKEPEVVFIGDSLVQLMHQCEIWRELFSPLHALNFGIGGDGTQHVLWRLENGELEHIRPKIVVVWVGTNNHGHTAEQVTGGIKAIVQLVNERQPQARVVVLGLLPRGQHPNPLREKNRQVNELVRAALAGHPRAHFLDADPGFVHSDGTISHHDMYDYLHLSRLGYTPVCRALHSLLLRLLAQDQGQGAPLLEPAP
EBNA-1 inhibitor: EBNA-1 DNA-binding inhibitors, primary screen, biochemical, fluorescence polarization; inhibition, % at 14.8 µM; 0.34% of 300,000 active; AID 1950, 2009; in the data active = inhibition above about 28%
rCAG RNA binder: binders of r(CAG) RNA repeats, primary screen, biochemical, fluorescence; r(CAG) RNA repeat, TO-PRO-1 dye displacement fluorescence; inhibition, % at 3 µM; 1.3% of 370,000 active; AID 651821, 2012;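 active = inhibition above the plate cutoff, the mean of all test compounds on that plate plus 3 SD, cut at about 35% in these data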;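 note: 0% = DMSO alone and 100% = 100 µM mitoxantrone as full dye displacement; higher means more dye released from RNA so lower well fluorescence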
* hit, by the source's call; x = no result given; + = active, no number.

SMILES	PAFAH2 FP inh	ZTA counter	PAFAH1B2 inh	PAFAH1B3 FP inh	EBNA-1 inhibitor	rCAG RNA binder
O=C(CCC(=O)N1CCSc2ccccc21)NCc1ccc(Cl)cc1	9.3	5.6	25.0*	-3.2	-1.0	0.3
S=c1[nH]nc(-c2ccco2)n1C1CCCCC1	3.7	12.7	26.1*	10.2	2.5	0.5
CCN(CC)c1ccc(C(=O)OCC(=O)Nc2cccc(S(=O)(=O)NC3=NCCCCC3)c2)cc1	71.7*	-12.1	5.1	1.9	-5.5	2.2
Oc1nc(Nc2cccc(Cl)c2)sc1/C=C1\C=Nc2ccccc21	-4.3	3.5	9.8	15.4	-10.2	55.3*
COc1cc(/C=C/c2nc(-c3ccccc3O)n[nH]2)cc(OC)c1OC	-6.8	4.2	7.0	9.2	-1.4	14.0
COC(=O)[C@H](Cc1ccccc1)NC(=O)[C@H]1O[C@@H](n2cnc3c(=O)[nH]c(N)nc32)[C@H](O)[C@@H]1O	x	x	x	x	x	1.5
COc1ccccc1C(=O)O/N=C(/c1ccncc1)c1ccc([N+](=O)[O-])cc1	11.0	-6.0	55.5*	1.3	-1.1	-3.8
O=S(=O)(c1ccc(Cl)cc1)N1CCN(Cc2ccncc2)CC1	0.6	1.2	24.4*	6.4	-4.9	-0.7
COc1ccc(-c2nnc(SCc3cccc(F)c3)n2-c2ccccc2)cc1	x	x	x	x	x	2.8
COc1ccc(CNC(=O)c2cccnc2Sc2ccc(C)c(C)c2)cc1	-0.9	-6.1	6.1	-4.1	-2.9	0.6
CCCCCN(C(=O)CCc1cn(CCCCC)c2ccccc12)c1ccc(Oc2cccnc2)cc1	x	x	x	x	x	4.6
CCCN(CCC)C(=O)CSc1nc2c(sc(=S)n2-c2ccc(OCC)cc2)c(=O)[nH]1	7.7	-14.2	9.4	7.2	3.8	24.5
Nc1c(C(=O)c2ccccc2)sc2snc(SCC(=O)c3ccccc3)c12	43.9*	-7.4	15.0	15.1	-6.1	16.3
O=C(NCc1ccccc1)C12CC3CC(CC(Br)(C3)C1)C2	-9.8	11.6	34.7*	12.9	7.2	-1.5
O=C(CSc1nc2nc(-c3cccs3)cc(C(F)(F)F)c2c(=O)[nH]1)Nc1ccc(F)c(F)c1	-21.1	-8.6	1.0	-26.1	4.8	67.6*
O=C(NCCc1ccccc1)OCc1cn(-c2ccc(F)c(F)c2)nn1	x	x	x	x	x	0.0
CCN(c1ccccc1)S(=O)(=O)c1ccc(Cl)c(NC(=O)COC(=O)c2ccc(O)cc2)c1	67.4*	-8.3	-2.9	0.6	13.4	15.2
Cc1ccsc1C=Nc1ccc(O)cc1	8.3	37.6*	6.4	21.6	-2.5	x
CC(=O)c1ccc([C@H](O)[C@@H](C(=O)N(C)c2ccccc2)C2CC2)cc1	x	x	x	x	x	2.2
CCN(CC(=O)NCc1ccc(Cl)cc1)C(=O)CSc1ccc(Br)cc1	10.5	-2.6	25.6*	2.6	3.6	-5.4
COc1cc(/C=N/NC(=O)c2cc(C34CC5CC(CC(C5)C3)C4)[nH]n2)ccc1O	16.2	8.1	30.4*	12.7	-4.5	10.9
CCCCNc1c(-c2ccc(SC(C)CC)cc2)nc2cnccn12 (stereo unspecified)	18.1	x	13.3	26.5*	x	x
CN(CCc1ccccc1)C(C(=O)c1ccc2c(c1)OCO2)c1nnnn1-c1ccccc1NC(=O)OC(C)(C)C (stereo unspecified)	x	x	x	x	x	10.5
Cc1ccc(C(=O)C(OC(=O)CN2C(=O)c3ccccc3C2=O)c2ccccc2)cc1C (stereo unspecified)	-1.4	6.0	3.4	2.3	21.4	1.6
CC(C)(C)[C@@H]1COC(=O)[C@H](Cc2ccc(F)cc2)C/C=C\C[C@@H](CC(=O)NCCO)C(=O)N1	-0.3	x	31.9*	3.6	x	-9.6
SMILES	PAFAH2 FP inh	ZTA counter	PAFAH1B2 inh	PAFAH1B3 FP inh	EBNA-1 inhibitor	rCAG RNA binder
CCc1cc2c(=O)oc(-c3ccccc3F)nc2s1	72.0*	-17.9	-0.1	0.7	-4.2	0.8
COc1c2ccccc2nn1C(C)C	x	x	x	x	x	1.9
O=S(=O)(NCCc1cccs1)c1ccc(Br)cc1	6.3	-15.1	24.8*	1.7	-4.0	-0.3
Cc1ccc(-c2nn3c(C)nnc3c3ccccc23)cc1S(=O)(=O)NC(C)c1ccccc1 (stereo unspecified)	-10.0	-11.2	25.9*	3.8	-3.7	3.1
COc1cc(/C=C2/C(=O)N(c3ccc(C(=O)O)cc3)N=C2C)cc(OC)c1O	-16.4	x	0.2	-9.8	x	-3.3
O=C1c2cccnc2C(Nc2ccc(Cl)cc2)N1Cc1cccs1 (stereo unspecified)	-4.4	-3.6	2.0	-1.0	10.6	-2.0
Nc1ccc(N)c(C(=O)O)c1	66.3*	-1.9	46.9*	69.3*	-1.9	x
CC1(C)CC(=O)C(C=Nc2ccc(O)c(N=CC3=C(O)CC(C)(C)CC3=O)c2)=C(O)C1	55.3*	-14.3	1.0	9.4	1.8	-1.6
CC(Oc1ccc(Br)cc1)c1nc2c3ccccc3nc(=S)n2[nH]1 (stereo unspecified)	-0.8	-0.5	-4.0	3.5	5.8	36.0*
CC1CCCCC1NC(=O)COC(=O)c1ccccn1 (stereo unspecified)	-5.3	-11.4	0.5	0.8	1.6	0.8
Cc1ccc(NC(=O)c2cc(S(=O)(=O)N3CCCCC3)ccc2N2CCOCC2)cc1S(=O)(=O)N(C)C	27.8	x	27.1*	25.5*	x	4.0
O=C(COC(=O)c1ccc2c(c1)C(=O)N(CCc1ccccc1)C2=O)Nc1ccc(OC(F)F)cc1	-4.2	-19.3	5.1	7.4	9.5	1.5
CCc1ccc(N2C(=O)C[C@@](C#N)(C(=O)OC)[C@H]2c2ccccc2)cc1	x	x	x	x	x	0.6
Cc1oc2c(c1C(=O)c1ccccc1)C(=O)C(=O)c1ccccc1-2	34.4*	-22.8	5.6	16.4	2.1	5.6
CCn1c(=O)c2c(n3cnnc13)-c1ccccc1CC21CCCCC1	-0.2	-1.7	25.6*	6.7	3.9	1.3
CC1(Oc2ccccc2)CCN(Cc2csc3ccccc23)C1 (stereo unspecified)	x	x	x	x	x	2.1
C=CCN1C(=O)[C@H](CC(=O)N2CCC(c3ccccc3)CC2)[C@@]2(C(=O)OCC)CCCC=C12	x	x	x	x	x	0.6
CCOC(=O)[C@]12CCCC=C1N(CCCOC)C(=O)[C@@H]2CC(=O)N1CCSCC1	x	x	x	x	x	2.0
CCOC(=O)N1CCN(S(=O)(=O)c2ccc(F)c(C(=O)Nc3cc(C)cc(C)c3)c2)CC1	-0.9	-2.0	-3.7	-5.7	8.2	4.2
C[C@@H]1CCCN1[C@H]1CS(=O)(=O)N[C@@H]1COCc1ccccc1	x	x	x	x	x	5.4
O=C1C(Cl)=C(NCCN2CCCCC2)C(=O)c2ccccc21	-1.1	-5.4	3.3	29.2*	3.8	x
O=C(CNCc1ccccc1[N+](=O)[O-])N1CCC2(CC1)OCCO2	x	x	x	x	x	6.2
Cc1ccc(-c2csc(NCCn3c(C)nc4cc(C(F)(F)F)ccc43)n2)cc1	1.4	x	36.7*	5.2	x	0.4
